TRHR PAM: allosteric enhancers of human TRH receptor; P34981; TRHR cells, fluo-8 calcium fluorescence, EC20 TRH enhancement; enhancement, % at 2 µM; 0.66% of 360,000 active; AID 493056; in the data active = enhancement above about 30%; note: 0% is about no effect
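TRHR-expressing cells loaded with fluo-8 calcium dye were read kinetically (ex 480/em 530) during compound addition, then stimulated with an EC20 of TRH (10 nM final). Enhancement of the Gq-mediated intracellular calcium response was scored.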
D1 potentiator: enhances dopamine response at the human D1 receptor; P21728; HEK293 TREx D1 cells, calcium flux, dopamine EC20 potentiation; potentiation, % at 10 µM; 0.036% of 360,000 active; AID 504651; in the data active = potentiation above about 30%; note: 0% is about no effect
Target sequence (P21728 whole entry, looked up): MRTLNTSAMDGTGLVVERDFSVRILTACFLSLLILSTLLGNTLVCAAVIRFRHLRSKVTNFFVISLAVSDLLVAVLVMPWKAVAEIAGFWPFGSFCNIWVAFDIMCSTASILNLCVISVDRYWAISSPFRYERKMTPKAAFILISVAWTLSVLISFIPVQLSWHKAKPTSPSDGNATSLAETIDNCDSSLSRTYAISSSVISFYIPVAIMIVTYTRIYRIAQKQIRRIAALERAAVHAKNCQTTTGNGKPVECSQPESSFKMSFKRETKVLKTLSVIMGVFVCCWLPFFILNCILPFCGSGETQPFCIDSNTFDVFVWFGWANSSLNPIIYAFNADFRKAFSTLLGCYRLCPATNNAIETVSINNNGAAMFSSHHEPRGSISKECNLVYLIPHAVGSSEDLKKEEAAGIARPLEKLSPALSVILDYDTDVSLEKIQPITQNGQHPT
D1 antagonist: antagonists of human D1 dopamine receptor; P21728; HEK293 TREx D1 cells, calcium flux, dopamine EC80; hits give low values; activity change, negative = inhibition, % at 10 µM; 3.2% of 360,000 active; AID 504652; in the data active = activity change below about -30%; note: % is set by controls: 0 for no effect and ±100 for the full control effect
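Tetracycline-induced HEK293 T-REx cells with force-coupled D1 receptor were loaded with a no-wash calcium dye. Compound was added after a 10 s baseline and read kinetically for 180 s; EC80 dopamine was then added and calcium flux followed another 180 s.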
TRHR ag: activates the human TRH receptor; AID 493084; 0.18% of 360,000 active; TRHR cells, calcium flux fluo-8, FDSS agonist mode; activation, % at 2 µM; P34981; note: 0% is about no effect
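Fluo-8-loaded TRHR cells; 10 s baseline, compound added, kinetic Ca2+ fluorescence read 1/s, agonist mode.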
D1 ag: activates the human D1 dopamine receptor | P21728 | HEK293 T-REx D1 cells, calcium flux, agonist mode | activation, % at 2 µM | 1% of 360,000 active | AID 504660; note: 0% is about no effect
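Agonism was scored from calcium flux recorded over 180 s (1 read/s) after pintool compound addition, following a 10-cycle baseline. Cells were inducible force-coupled HEK293 TREx D1, plated overnight at 30 C and loaded with no-wash calcium dye.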
An asterisk follows results filed as active; . = no result shown. Rows were chosen to be rich in hits. Some 4.6% of all compounds tested hit in one or more screens of this group. Cut-off read from the data, not from the text of the source, unless noted: active = activation above about 30%; inactive = the rest.

SMILES	TRHR PAM	D1 potentiator	D1 antagonist	TRHR ag	D1 ag
COc1ccccc1N1CCN(CCCCNC(=O)c2ccc3ccccc3c2)CC1	-7	-5	-54*	-1	11
CCCSC(=S)c1c(C)[nH]n(-c2ccccc2)c1=O	0	-2	-11	0	35*
COc1cc(OC)c(-c2c3cc(O)c(=O)cc-3oc3cc(O)c(O)cc23)cc1OC	152*	32*	71	266*	626*
Cc1ccc(C2=NN(S(=O)(=O)c3ccccc3)C(c3ccco3)C2)cc1 (stereo not given)	2	-10	-2	0	2
CC(=O)c1cccc(OCCN2C(=O)NC(C)(C)C2=O)c1	-6	1	-30*	0	0
CCOC(=O)Cc1cc(-c2ccc(O)cc2)nc2ccc3ccccc3c12	0	-6	-12	0	6
CCCCC(CC)CN=C(N)NC(N)=NCCCCCCN=C(N)NC(N)=NCC(CC)CCCC (stereo not given)	-7	2	-75*	1	2
Cc1nn(-c2ccccc2)c(Cl)c1/C=N/NC(N)=O	-2	2	-32*	-1	2
CC(C)CN1C(=O)c2ccccc2C1(O)Cc1ccccc1 (stereo not given)	1	-1	-37*	-1	5
Cc1ccc(NC(=O)COc2ccccc2C(N)=O)cc1S(=O)(=O)N1CCCCCC1	4	-1	-7	0	6
CCc1cccc(NC(=O)Nc2csc3c2CCCC3)c1	14	-4	-30*	0	15
CCc1ccccc1NS(=O)(=O)c1ccc2[nH]cc(C(=O)N(CC(C)C)CC(C)C)c(=O)c2c1	6	0	-54*	0	0
COc1ccc(NC(=O)Nc2cnccn2)c(OC)c1	-5	-9	-4	0	2
O=S(=O)(c1ccc2c(c1)OCCO2)N1CCN(S(=O)(=O)c2ccc(Br)cc2F)CC1	3	2	-1	0	0
CCOc1ccc(N(C)S(=O)(=O)c2ccc3[nH]cc(C(=O)NCC(OC)OC)c(=O)c3c2)cc1	3	-6	0	0	3
O=C(CSc1nc2ccc(NC(=O)CSc3nnnn3-c3ccccc3)cc2s1)Nc1ccccc1	2	1	-8	2	6
O=C(CN1C(=O)C2C3CCC(C3)C2C1=O)OCC(=O)c1cccc([N+](=O)[O-])c1 (stereo not given)	-1	-6	-33*	0	14
Cc1ccc(NC(=O)Nc2ccc3c(c2)N(C)C(=O)CS3)cc1C	11	.	-44*	-1	20
CCn1cc(C(=O)NC(C)C2CC3CCC2C3)cn1 (stereo not given)	31*	1	-12	1	3
O=C(CCCOc1ccc(Cl)cc1Cl)N1CCc2ccccc2C1	13	-5	0	0	33*
CCOc1cc(C2C(C#N)=C(N)OC3=C2C(=O)CC(C)(C)C3)cc([N+](=O)[O-])c1O (stereo not given)	-4	-3	10	0	4
CCc1ccc(NCc2cc3cc4c(cc3n(CC(=O)Nc3ccc(C)cc3)c2=O)OCO4)cc1	-6	-2	2	-1	49*
CC(NCC(O)COC1CCC(C(C)(C)C)CC1)c1ccccc1 (stereo not given)	14	25	0	1	112*
Cc1ccc(S(=O)(=O)Nc2ccccc2C(=O)N2CCCC2)cc1	-2	-7	13	1	2
CC(=O)Nc1cccc(-c2nc3ccccc3[nH]2)c1	-1	-8	-4	-2	3
SMILES	TRHR PAM	D1 potentiator	D1 antagonist	TRHR ag	D1 ag
CCC1CCC2(CC1)NC(=O)N(CC(=O)Nc1ccc(OC)c(Cl)c1)C2=O (stereo not given)	14	-5	-18	0	1
COc1ccccc1CN1CC(C(=O)NCCN2CCNC2=O)CCC1=O (stereo not given)	3	-5	7	0	3
O=C(/C=C/c1cn(-c2ccccc2)nc1-c1cccs1)NCCN1CCOCC1	-2	-1	4	-1	2
CCOC(=O)Cn1nnnc1CN(Cc1ccccc1)Cc1cc2cc(CC)ccc2[nH]c1=O	0	-5	-39*	0	2
Cc1ccc(NC(=O)CCNC(=O)c2ccc(Br)cc2)cc1S(=O)(=O)N1CCOCC1	15	-5	17	0	2
CCOc1ccc(Oc2ccccc2NC(=O)CSCC(=O)Nc2cc(C)on2)cc1	-7	-6	-44*	0	13
Cc1ccc(C)c(N2CCN(C(=S)Nc3ccc4nc(N5CCOCC5)cc(C)c4c3)CC2)c1	2	1	4	-1	11
O=C(NNc1ccccn1)c1ccccc1CC[N+](=O)[O-]	-9	-10	-44*	0	2
COCCNC(=O)CN1C(=O)COc2ccc(S(=O)(=O)N3CCOCC3)cc21	6	-2	-26	0	0
COc1cc2c(C(=O)NCc3ccc4c(c3)OCO4)cn(C)c(=O)c2cc1OC	7	-4	-31*	1	0
CN1CCC(OC(c2ccccc2)c2ccccc2)CC1	10	-5	-37*	-1	24
c1ccc(CN2CCN(CCOCCOc3cccc4ccccc34)CC2)cc1	10	-9	-43*	1	22
Cc1cc(C)n(-c2ccc(C(=O)Nc3cccc([N+](=O)[O-])c3)cc2)n1	1	-3	-36*	0	13
Cc1cc(C)n(CC(O)COc2ccc(C(C)C)c(C)c2)n1 (stereo not given)	34*	3	11	-3	5
CC1CCN(CCOCCOc2ccccc2Br)CC1	7	-3	-48*	1	5
CC1CCCCN1S(=O)(=O)c1ccc(S(=O)(=O)N2CCCC2)cc1 (stereo not given)	0	-9	-7	0	4
CS(=O)(=O)c1ccc2nc(NC(=O)c3ccc(Cl)cc3)sc2c1	-2	1	6	0	3
COc1ccc(C(=O)Nc2ccc(N3CCCC3)cc2)cc1	-7	4	-8	0	0
COc1ccccc1Cc1nc2ccccc2nc1SCC(=O)NCc1ccccc1Cl	-3	0	7	0	1
CCN1CCN(c2ncnc3c2cnn3-c2cc(Cl)ccc2C)CC1	-2	1	-16	0	1
CC(NC(=O)Nc1nnc(C(F)(F)F)s1)(C(F)(F)F)C(F)(F)F	3	-8	-29	12	41*
CCOc1ccc(CSC2=NCCN2)cc1Cl	-8	-9	-35*	0	14
COc1ccc(NC(=O)C2CCN(S(=O)(=O)c3c(C)noc3/C=C/c3ccc(C)cc3)CC2)cc1Cl	3	1	-15	0	4
OC(CC#CCN1CCCC1)(c1ccccc1)c1ccccc1	-3	-6	9	1	1
Fc1ccccc1CNCCCSc1nnnn1-c1ccccc1	6	0	-9	0	6
